The panel holds about 79,000 compounds, 15% with a hit somewhere; the sample as a whole holds those more often. Rule as the data show it: active = growth inhibition above about 70%; inactive = the rest.
Legend:
[1] = NCI Yeast Anticancer Drug Screen. Data for the rad50 strain (AID 155);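 also: 0% = growth of vehicle-only cultures of the same strain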; settings: S. cerevisiae rad50 strain growth inhibition; at 50.0 µM; hits give high values
Summary of the method: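 Readout: growth inhibition relative to vehicle-treated cultures. Compound exposure was carried out in a genetically defined yeast strain deficient in DNA damage repair.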

[2] = NCI Yeast Anticancer Drug Screen. Data for the mec2-1 strain (AID 157); settings: S. cerevisiae mec2-1 strain, at 50.0 µM, hits give high values
Summary of the method: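 Cells of the genetically defined mec2-1 yeast strain are incubated with test compound. Inhibition of growth is calculated against vehicle-treated controls.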

[3] = NCI Yeast Anticancer Drug Screen. Data for the sgs1 mgt1 strain (AID 161);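 also: 0% = growth of cultures given vehicle only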; settings: S. cerevisiae sgs1 mgt1 strain, at 50.0 µM, hits give high values
Summary of the method: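 Mutant yeast exposed to compound; growth scored against vehicle-only wells.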

[4] = NCI Yeast Anticancer Drug Screen. Data for the cln2 rad14 strain (AID 165);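 also: 0% = growth equal to vehicle treated cultures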; settings: S. cerevisiae cln2 rad14 strain, at 50.0 µM, hits give high values
Summary of the method: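 The screen exposed genetically defined yeast (cln2 rad14) to test compounds and scored growth inhibition relative to vehicle-treated controls.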

[5] = NCI Yeast Anticancer Drug Screen. Data for the bub3 strain (AID 167); settings: S. cerevisiae bub3 mutant strain, at 50.0 µM, hits give high values
Summary of the method: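 Readout: yeast growth inhibition, expressed relative to vehicle-only wells. The test organism is a mutant strain from a panel with lesions in DNA repair or checkpoint genes.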

[6] = NCI Yeast Anticancer Drug Screen. Data for the mlh1 rad18 strain (AID 175); settings: S. cerevisiae mlh1 rad18 strain growth inhibition; at 50.0 µM; hits give high values
Summary of the method: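 Compound-treated yeast growth, normalised to vehicle controls. Strain bears defined DNA repair mutations.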

Measured: growth inhibition

CCOC(=O)/C(C#N)=C(/SC)N1CC1
inactive: [1] 1.9% | [2] 12% | [3] 1.4% | [4] -7.2% | [5] 6.8% | [6] -2%

CC1CC[Si](C)(C)CC12C(=O)NC(=O)NC2=O (centres undefined)
inactive: [1] 6.65% | [2] 1.95% | [3] 19.6% | [4] -0.05% | [5] 10.1% | [6] -7.05%

S=P12OCCC(CO1)O2 (centres undefined)
inactive: [1] 8.2% | [2] -9.35% | [3] 3.85% | [4] -23.8% | [5] -8.15% | [6] -3.15%

O=C(O)C(Oc1nc(=S)[nH]c(=S)[nH]1)(c1ccc(Cl)cc1)c1ccc(Cl)cc1
inactive: [1] -1.5% | [2] 6.55% | [3] -23.2% | [4] 0.55% | [5] -10.7% | [6] -8.8%

NC(=O)Nc1ccc([As]=O)cc1 (centres undefined)
inactive: [1] 8% | [2] -5.7% | [3] -1.3% | [4] 11.5% | [5] -15.2% | [6] 2.65%

O=S(=O)(C(Cl)Cl)C(Cl)(Cl)S(=O)(=O)C(Cl)Cl
inactive: [1] -11.4% | [2] -53% | [3] 5.8% | [4] -40.2% | [5] 5.1% | [6] 13.1%

CC12CCC3C(CC(N4CC4)C4(O)CC(O)CCC34C)C1CCC2=O (centres undefined)
inactive: [1] 15.6% | [2] -10.2% | [3] -3.85% | [4] 14.8% | [5] -8% | [6] -8%

CC1(C)OC2OCCC(N=[N+]=[N-])C2O1 (centres undefined)
inactive: [1] 0.85% | [2] -5.35% | [3] -0.95% | [4] -29.8% | [5] -0.75% | [6] -4.4%

C[N+](C)=C(Cl)Cl
inactive: [1] 1.75% | [2] -30.1% | [3] -8.1% | [4] 4.15% | [5] -7.85% | [6] -12.9%

CCOP(=O)(CC(N)=O)OCC
inactive: [1] -4.9% | [2] 9.8% | [3] 3.5% | [4] 0.1% | [5] 13.8% | [6] -11.8%

CCOC(=O)/C=C/CP(=O)(OCC)OCC
inactive: [1] 7.9% | [2] -11.5% | [3] 15.2% | [4] 11.3% | [5] 9.55% | [6] 18.2%

O=C(COc1ccccc1Cl)Nc1ccc[n+](Cc2ccc(S(=O)(=O)F)cc2)c1
inactive: [1] -20.9% | [2] -21.2% | [3] 2.9% | [4] -42.2% | [5] -3.15% | [6] -0.7%

CC(=O)Nc1ccc([As](=O)(O)O)cc1[N+](=O)[O-]
inactive: [1] 0.85% | [2] -12.3% | [3] 0.1% | [4] -3.35% | [5] 23.2% | [6] 15.5%

CCCCN(CCCC)CC(O)c1cc(Cl)c(Cl)cc1C (centres undefined)
inactive: [1] 10.5% | [2] -13.2% | [3] 35.1% | [4] -1.3% | [5] 27.4% | [6] 25.3%

CCC1c2cc(O)c(OC)cc2CCN1C (centres undefined)
inactive: [1] -7.7% | [2] -0.9% | [3] 2.45% | [4] -14.9% | [5] -7.75% | [6] -8%

COc1c2c(cc3c1OCO3)[C@]13C=C[C@H](OC)C[C@H]1N(C2)CC3O (some centres undefined)
inactive: [1] 17.2% | [2] 5.75% | [3] 3.6% | [4] -0.55% | [5] 1.55% | [6] -53.9%

O=Cc1ccccc1.[C-]#[O+].[C-]#[O+].[C-]#[O+].[Cr]
inactive: [1] 7.35% | [2] -34.2% | [3] 1.8% | [4] -19.1% | [5] 11.1% | [6] 15.8%

N#CCO
inactive: [1] -3.7% | [2] 11.3% | [3] -9.1% | [4] -5.4% | [5] -3.4% | [6] -5.65%

CCN(CC)CCn1c(=O)c2ccccc2n(CCN(CC)CC)c1=O
inactive: [1] 19.6% | [2] 13.1% | [3] 22.5% | [4] 20.8% | [5] 12.7% | [6] 10.4%

Oc1cccc(Cl)c1
inactive: [1] -3.15% | [2] -30.1% | [3] 4.75% | [4] 6.1% | [5] -2.45% | [6] 8.3%

COc1cc(C=C2C(=O)NC(=O)NC2=O)ccc1O
inactive: [1] 1.85% | [2] -23.4% | [3] 5.05% | [4] 4.3% | [5] -2% | [6] 6.35%

CCOP(=O)(O)C1CCCC(C)[N-]1.CCOP(=O)(O)C1CCCC(C)[N-]1.[Cu+2] (centres undefined)
inactive: [1] 49.4% | [2] 33.6% | [3] 31.7% | [4] 45.2% | [5] 2.9% | [6] 26.6%

CCOC(C(=O)O)(c1ccccc1)c1ccccc1
inactive: [1] -0.55% | [2] 22.2% | [3] 18.5% | [4] -10.1% | [5] 19.5% | [6] 22.8%

O=[N+]([O-])c1cc(Cl)c(Cl)c([N+](=O)[O-])c1Cl
inactive: [1] -7.05% | [2] -18.3% | [3] 6.4% | [4] -23.8% | [5] -1.95% | [6] 6.8%

O.[Cr+3].[NH2-].[NH2-].[NH2-].[NH2-].[NH2-].[O-][Cl+3]([O-])([O-])O
inactive: [1] 16.6% | [2] 6.85% | [3] -0.4% | [4] 9.75% | [5] 3.85% | [6] -18.1%

Cc1ccc(OP(=O)(Oc2ccc(C)cc2)Oc2ccc(C)cc2)cc1.Cc1ccc(OP(=O)(Oc2ccc(C)cc2)Oc2ccc(C)cc2)cc1.[Cl][Ni][Cl]
inactive: [1] 23.5% | [2] 35.8% | [3] 29.4% | [4] 4.2% | [5] 38.4% | [6] 59.3%

N/C(=N\N=C\c1ccc(O)cc1O)N[N+](=O)[O-]
inactive: [1] 12.2% | [2] -0.85% | [3] -3.45% | [4] -41.7% | [5] 3.65% | [6] 4.1%

CNCCc1ccc(O)c2ccc3ccc(OC)c(O)c3c12
inactive: [1] 2.5% | [2] -7.25% | [3] -14.2% | [4] 5.25% | [5] -17.3% | [6] 4.05%

NC1=NC(N)=N1
inactive: [1] 1.95% | [2] 16.6% | [3] -6.2% | [4] -1.25% | [5] 14.2% | [6] -13.2%

CC(=O)c1c(O)c(C)c(O)c(Cc2c(O)c3c(c(C(=O)/C=C/c4ccccc4)c2O)OC(C)(C)C=C3)c1O
inactive: [1] 23.9% | [2] 29.8% | [3] 49.1% | [4] 17.7% | [5] 39.8% | [6] 14.5%

CC(=O)Nc1ccc([N+](=O)[O-])c(C(F)(F)F)c1
inactive: [1] -4.2% | [2] -6.4% | [3] 9.05% | [4] 13.1% | [5] -3.9% | [6] 6.05%

O=[N+]([O-])c1ccc(OCc2ccc(S(=O)(=O)F)cc2Cl)c(Cl)c1
inactive: [1] 1.45% | [2] -2.95% | [3] -3.15% | [4] 20.6% | [5] -3.55% | [6] -3.6%

Cc1ccc2cc3c(ccc4ccccc43)c3c2c1CC3
inactive: [1] -9.05% | [2] -23.9% | [3] -2.75% | [4] -3.4% | [5] 13.3% | [6] 1.85%

O=P(Oc1ccccc1)(N1CCCC1)N1CCCC1
inactive: [1] 27.9% | [2] 18.4% | [3] 11.9% | [4] 18.1% | [5] 36.5% | [6] 8.15%

[C-]#[O+].[C-]#[O+].[Ir].[O-]c1cccc2cccnc12
inactive: [1] -19.2% | [2] -27.6% | [3] -4.6% | [4] 12.7% | [5] -13.2% | [6] -4.8%

Cc1c(Cl)cc([N+](=O)[O-])c(O)c1[N+](=O)[O-]
inactive: [1] 6.1% | [2] -1.45% | [3] 5% | [4] 30.7% | [5] 26.1% | [6] 7.85%

N.N.N.N.N.[Co+3].[I-].[N-]=[N+]=[N-]
inactive: [1] -0.25% | [2] 32.8% | [3] -25.4% | [4] 20.4% | [5] -6.05% | [6] -9.05%

CC(CO)([N+](=O)[O-])[N+](=O)[O-]
inactive: [1] 7.45% | [2] 4.75% | [3] -0.05% | [4] -0.1% | [5] 4.8% | [6] 7.35%

O=C1CCCN1
inactive: [1] -8.1% | [2] -1.7% | [3] 3.1% | [4] -4.85% | [5] -0.2% | [6] -11.7%
